Binding signal data for 51 sequences are collected here from article PMC10726135, “HNF4α isoforms regulate the circadian balance between carbohydrate and lipid metabolism in the liver”.

Whole data set: some 18,000 sequences, median “log2 normalized intensity” near 0.39, cut for the highest 2% near 6.6. This excerpt belongs to a sample that is enriched for the highest values.

The target in this assay is T1, HNF4alpha2 (COS-7 nuclear extract) (Homo sapiens, UniProt P41235 1-474).
T1 sequence: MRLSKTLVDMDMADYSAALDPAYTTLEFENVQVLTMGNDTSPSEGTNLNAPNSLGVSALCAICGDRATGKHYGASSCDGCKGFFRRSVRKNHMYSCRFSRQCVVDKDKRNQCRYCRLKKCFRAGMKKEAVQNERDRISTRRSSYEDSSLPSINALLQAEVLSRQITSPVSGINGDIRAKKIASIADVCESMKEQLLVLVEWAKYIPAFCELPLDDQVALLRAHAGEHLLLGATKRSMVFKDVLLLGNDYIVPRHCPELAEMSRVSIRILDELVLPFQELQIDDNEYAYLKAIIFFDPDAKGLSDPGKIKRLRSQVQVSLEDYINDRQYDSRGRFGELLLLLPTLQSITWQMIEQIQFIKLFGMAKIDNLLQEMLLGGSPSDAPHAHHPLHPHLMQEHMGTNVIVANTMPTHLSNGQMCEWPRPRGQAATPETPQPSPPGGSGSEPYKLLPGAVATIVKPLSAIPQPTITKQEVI
As to the kind of experiment: protein-binding microarray; COS-7 nuclear extract on double-stranded Agilent 4x180k PBM; binding buffer, salt, pH and temperature not given in the material; high values mean tight binding. The settings on record: chain copies: 2; label: 3' end of strand 1 on the slide; dsDNA, one strand shown. The method, boiled down: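 A custom Agilent SurePrint G3 4x180k array, spotted in quadruplicate with ~44,000 test sequences as ~60-nt oligonucleotides made double-stranded, was incubated with nuclear extracts. The extracts came from COS-7 cells transiently transfected by CaPO4 with a human HNF4α isoform expression vector. Bound HNF4α was imaged on an Agilent G2565CA scanner at 2-µm resolution, and the binding signal was taken as Agilent software's background-corrected, normalized gProcessedSignal.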
Take “GGCTGATGACCTTTGACTGAGATGGGAGCAGCCTAGGGAGATTAGAGTATCGGTCGA”: the binding signal is 4.03 log2 normalized intensity. On to “GGGCTTTTGTCACATTCCAGACTTTGTACAGCCTAGGGAGATTAGAGTATCGGTCGA”, for which the binding signal is 4.95 log2 normalized intensity. For the sequence “TTGATCCAGGATCCTTCTTGACCAGGCAAGGCCTAGGGAGATTAGAGTATCGGTCGA”, the binding signal stood at -0.434 log2 normalized intensity. With “CCTGAGAGGCCAGTTTGACCTTTGCATTCTGCCTAGGGAGATTAGAGTATCGGTCGA”, the binding signal was 7.56 log2 normalized intensity. As to “ATCTGACCTTTGGTTAACTTCTTAACTTGGGCCTAGGGAGATTAGAGTATCGGTCGA”, the binding signal came to 2.97 log2 normalized intensity. In the case of “GTGCTCCCTCCCCCTGCATGAACCTTTGCTGCCTAGGGAGATTAGAGTATCGGTCGA”, the binding signal came out at 3.19 log2 normalized intensity.

As to “GTATCAGGGCTCAGGAATGTGGGGTCAACAGCCTAGGGAGATTAGAGTATCGGTCGA”, the binding signal was 2.99 log2 normalized intensity.

As to “GTGACCTTTGACCTCTGGCCTTTGCAGTTAGCCTAGGGAGATTAGAGTATCGGTCGA”, the binding signal was 8.21 log2 normalized intensity. Take “CTCCTGACCTTTGGACTTGATAGAGTTTAAGCCTAGGGAGATTAGAGTATCGGTCGA”: the binding signal worked out at 7.57 log2 normalized intensity. The value for “TGAGTATCCAAAGGTCAGTGACAAATGTCAGCCTAGGGAGATTAGAGTATCGGTCGA” was 3.65 log2 normalized intensity; that for “ATCTGGTGGTGGTTCTTGTTTCATTGCACAGCCTAGGGAGATTAGAGTATCGGTCGA” was 1.84 log2 normalized intensity. “GACCAGTCTGCCTGACTCCAGAGTCCAAACGCCTAGGGAGATTAGAGTATCGGTCGA”: the binding signal came to 2.77 log2 normalized intensity.

With “CATGTGGTCCTAAGACTAACCTTTGACCATGCCTAGGGAGATTAGAGTATCGGTCGA”, the binding signal was found to be 7.89 log2 normalized intensity. The value for “GGAAAGAACAGGTCAAAGGTCAGTTTCTTTGCCTAGGGAGATTAGAGTATCGGTCGA” was 7.28 log2 normalized intensity; that for “TCACAGGTTCCAGCATGGACTTCACAGCCTGCCTAGGGAGATTAGAGTATCGGTCGA” was -0.535 log2 normalized intensity; that for “GGACTTGATCCATTCTACCCCTGTGGTTGAGCCTAGGGAGATTAGAGTATCGGTCGA” was 2.25 log2 normalized intensity. Consider “TGTTTCCAATAGGTTTGATTTCAGCATGTTGCCTAGGGAGATTAGAGTATCGGTCGA”, for which the binding signal is 1.59 log2 normalized intensity. Consider “GTTCTATGGGATGACCTTTGAGCAATAGGAGCCTAGGGAGATTAGAGTATCGGTCGA”, for which the binding signal turned out to be 5.15 log2 normalized intensity. Consider “GAATGTTGAACCTTTCTTTGTCTTTGCAATGCCTAGGGAGATTAGAGTATCGGTCGA”, for which the binding signal was found to be 2.02 log2 normalized intensity. Regarding “TGCTTCTTGGCCTCTTTGTTTACACTGTGAGCCTAGGGAGATTAGAGTATCGGTCGA”, the binding signal came out at 1.53 log2 normalized intensity. Take “ATGGACTTTGAAGGAGATTCCTGTGTCAGCGCCTAGGGAGATTAGAGTATCGGTCGA”: the binding signal is 0.984 log2 normalized intensity.

With “CTATTGTCCTATGACCCTGCCAAATCCCCCGCCTAGGGAGATTAGAGTATCGGTCGA”, the binding signal was determined as 4.52 log2 normalized intensity. Regarding “TTATGCAGACCTTTGCCCTTTGTTTACATAGCCTAGGGAGATTAGAGTATCGGTCGA”, the binding signal was determined as 5.27 log2 normalized intensity.

Take “TTTTTGGCCTTTACCCCTTGAGTTTGAACTGCCTAGGGAGATTAGAGTATCGGTCGA”: the binding signal was found to be 3.59 log2 normalized intensity. For the sequence “GTCAAGTAGAGACCTGTCTTCCTGGTGACCGCCTAGGGAGATTAGAGTATCGGTCGA”, the binding signal came out at 2.19 log2 normalized intensity. In the case of “AGGCTGTCAGAGTGCTGCATGCAAAAAGGCGCCTAGGGAGATTAGAGTATCGGTCGA”, the binding signal was -0.743 log2 normalized intensity. On to “ACCGACCTTTGGTTCCTGAACTCAAACCCCGCCTAGGGAGATTAGAGTATCGGTCGA”, for which the binding signal was 2.57 log2 normalized intensity. As for “CCATTCTTGAGGACAGGCCAAATCCAGTAAGCCTAGGGAGATTAGAGTATCGGTCGA”, the binding signal was -0.994 log2 normalized intensity.

For “AAAGGCGTTTGCTCCCATCCCCCCAAAGGCGCCTAGGGAGATTAGAGTATCGGTCGA”, the binding signal came to 4.99 log2 normalized intensity.

In the case of “AACTTCTTCCAATGAAAGGTTAACCTGCTGGCCTAGGGAGATTAGAGTATCGGTCGA”, the binding signal turned out to be 1.36 log2 normalized intensity.

For the sequence “ACTTTAACCTTTAGATTACTAGGAATTGATGCCTAGGGAGATTAGAGTATCGGTCGA”, the binding signal was determined as 0.914 log2 normalized intensity.

In the case of “CCGTCCTGTCCTGGACTTTCCTTTGTTGGGGCCTAGGGAGATTAGAGTATCGGTCGA”, the binding signal was determined as 2.3 log2 normalized intensity.

Consider “TGCCTTTGATCAGGGACCTTTGTTCCTTTAGCCTAGGGAGATTAGAGTATCGGTCGA”, for which the binding signal amounted to 4.43 log2 normalized intensity. In the case of “AATTCCAGTTTGGACTTTGATCCTGATGACGCCTAGGGAGATTAGAGTATCGGTCGA” it was 9.15 log2 normalized intensity; in that of “GGAGTTGGAACGGGGGCAAGGGTCAGAGTAGCCTAGGGAGATTAGAGTATCGGTCGA”, 4.26 log2 normalized intensity; in that of “ACGTCAGAACTGTCCTTTAACCTCCCTGCAGCCTAGGGAGATTAGAGTATCGGTCGA”, 1.99 log2 normalized intensity.

In the case of “GGTCAAAGAGCAATCATCAAGGTGGTTTCAGCCTAGGGAGATTAGAGTATCGGTCGA”, the binding signal amounted to 1.71 log2 normalized intensity. In the case of “ATCACTGAAGCGACCCCTCGAGGCAACCTTGCCTAGGGAGATTAGAGTATCGGTCGA” it was 1.12 log2 normalized intensity; in that of “ATTCCTATCGCCCTTCTGTCAAGTCCAAAGGCCTAGGGAGATTAGAGTATCGGTCGA”, -0.648 log2 normalized intensity; in that of “TTGCCCTTTGCCCAACCCTCTCCCACTCCCGCCTAGGGAGATTAGAGTATCGGTCGA”, 4.91 log2 normalized intensity. On to “AAAGGTCATTTCTGCTTGCAACCAAAGGAGGCCTAGGGAGATTAGAGTATCGGTCGA”, for which the binding signal was determined as 1.52 log2 normalized intensity.

“ACAGCAGTGGACTTTGACCTTGGCACTGAAGCCTAGGGAGATTAGAGTATCGGTCGA”: the binding signal stood at 9.07 log2 normalized intensity.

Take “TAAGACTAACCTTTGACCATCCACGGATGCGCCTAGGGAGATTAGAGTATCGGTCGA”: the binding signal amounted to 4.62 log2 normalized intensity. The value for “TATGGATAGGCACATATTGGATCTCTGGTAGCCTAGGGAGATTAGAGTATCGGTCGA” was 0.865 log2 normalized intensity; that for “GGCAGGGCCAGATAAAGCAGGTTGTACCTTGCCTAGGGAGATTAGAGTATCGGTCGA” was 2.4 log2 normalized intensity; that for “GACCTGTCTTCCTGGTGACCTTTGTTTGGTGCCTAGGGAGATTAGAGTATCGGTCGA” was 4.94 log2 normalized intensity.

Take “AGACAACCTTTGGTCACTTGTAAGATACTGGCCTAGGGAGATTAGAGTATCGGTCGA”: the binding signal is 2.43 log2 normalized intensity.

Take “GTGGGAGAGCAAGGGTCAAGGGTCATTTGTGCCTAGGGAGATTAGAGTATCGGTCGA”: the binding signal worked out at 6.7 log2 normalized intensity. In the case of “CATTAAGCTTAGCGTTATCAAACCAAATATGCCTAGGGAGATTAGAGTATCGGTCGA”, the binding signal stood at -0.0208 log2 normalized intensity.

Regarding “CAATCCTGGAGAAGGAGCACCAATGACCTTGCCTAGGGAGATTAGAGTATCGGTCGA”, the binding signal worked out at 3.47 log2 normalized intensity. The value for “ACCTTTGCCCTTGACTTTTTGTGGGGGCAGGCCTAGGGAGATTAGAGTATCGGTCGA” was 2.38 log2 normalized intensity.
